This note sets out measurements from PubChem BioAssay (EPA / NIEHS).

Results filed as inconclusive are left out. The source holds several records for some structures; these can differ, active in one and inactive in another. Calls of active or inactive are those of the source. The calls were made as follows: active = hit-call score of the fitted dose curve at least 0.9, where 1 is the maximum; inconclusive = response in the unintended direction; inactive = score below 0.9.

The assay deals with Retinoic acid receptor RXR-alpha (Homo sapiens) (UniProt P19793). As to the kind of experiment: ATG_RXRa_TRANS: Attagene TRANS-FACTORIAL HepG2 Assay for human Retinoid X Receptor alpha (RXRa) (AID 2283012). As to the method: ATG_TRANS is a cell-based, multiplexed-readout assay that uses HepG2, a human liver cell line, with measurements taken at 24 hours after chemical dosing in a 24-well plate.ATG_RXRa_TRANS is one of 30 assay component(s) measured or calculated from the ATG_TRANS assay. It is designed to make measurements of mRNA induction, a form of inducible reporter, as detected with fluorescence intensity signals by Reverse transcription polymerase chain reaction (RT-PCR) and Capillary electrophoresis technology.Data from the assay component ATG_RXRa_TRANS was analyzed into 1 assay endpoint. This assay endpoint, ATG_RXRa_TRANS, was analyzed in the positive analysis fitting direction relative to DMSO as the negative control and baseline of activity. Using a type of inducible reporter, measures of mRNA for gain-of-signal activity can be used to understand the reporter gene at the transcription factor-level as they relate to the gene RXRA. Furthermore, this assay endpoint can be referred to as a primary readout, because this assay has produced multiple assay endpoints where this one serves a reporter gene function. To generalize the intended target to other relatable targets, this assay endpoint is annotated to the nuclear receptor intended target family, where the subfamily is non-steroidal.
Sequence of Retinoic acid receptor RXR-alpha (Homo sapiens) (P19793 whole entry, looked up): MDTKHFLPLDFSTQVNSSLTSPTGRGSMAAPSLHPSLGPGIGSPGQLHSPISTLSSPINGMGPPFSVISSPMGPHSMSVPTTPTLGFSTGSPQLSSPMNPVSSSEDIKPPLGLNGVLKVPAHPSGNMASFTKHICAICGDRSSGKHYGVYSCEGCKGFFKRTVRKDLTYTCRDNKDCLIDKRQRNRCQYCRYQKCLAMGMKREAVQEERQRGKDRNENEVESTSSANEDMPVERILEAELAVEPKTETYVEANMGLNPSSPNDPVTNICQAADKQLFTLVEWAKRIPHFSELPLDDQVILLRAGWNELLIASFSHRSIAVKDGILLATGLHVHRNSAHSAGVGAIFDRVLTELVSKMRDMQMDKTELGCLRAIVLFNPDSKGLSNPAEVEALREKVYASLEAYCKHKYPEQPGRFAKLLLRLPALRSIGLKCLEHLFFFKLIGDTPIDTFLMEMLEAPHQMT
Human liver HepG2 cells are transiently transfected with multiple reporter transcription units (MRTUs) in 6-well plates using FuGene 6 reagent (Roche; 3 ml FuGene/1 mg DNA). The MRTU constructs are regulated by a cis-regulating element (promoter). […] A major difference between the CIS and TRANS system is that in CIS activities of endogenous TFs are measured, whereas the TRANS assay evaluates changes in activities of exogenous, chimeric NR-Gal4 proteins. […] At the end of 24 hour incubation, total RNA was isolated using TriZol reagent (Invitrogen). The isolated RNA is then reverse-transcribed using oligo(dT) primer and Mo-MLV reverse transcriptase (Invitrogen) with DNAse I (Ambion) treatment for 30 min. The one-tenth of the produced cDNA was amplified by PCR using Taq DNA polymerase (Invitrogen) and two reporter sequence-specific primers. The PCR products were fluorescently labeled by primer extension with 6-arboxyfluorescein (6-FAM) 5'-labeled reporter sequence-specific primer (2 min at 95 C, 20 s at 68 C and 10 min at 72 C) and these products were digested with 5U of HpaI (New England Biolabs) for 2h at 37 C. The fragments were purified using Qiaquick PCR columns (Qiagen), analyzed on an ABI 3130xL genetic analyzer (Applied Biosystems) with peak positions identified by using a set of X-rhodamine (ROX)-labeled MapMarker1000 molecular weight standards (BioVentures). The raw capillary electrophoresis data was processed using Attagraph software (Attagene).
Consider `c1ccc(C[n+]2cccc3ccccc32)cc1`, for which the call was inactive.

In the case of `Cc1cccc2ccccc12`, the call was inactive.

`O=C(O)Cn1c(=O)n(Cc2ccc(Br)cc2F)c(=O)c2ccc(Cl)cc21`: the compound was called inactive.

Turning to `CC(C)(C)c1cc(/C=C2\SC(N)=NC2=O)cc(C(C)(C)C)c1O`, the result was inactive.

As for `NCc1cccc(C2CCN(C(=O)c3ccc(C#Cc4ccccc4F)o3)CC2)c1`, the call was inactive.

Turning to `CCCCCCCCN(C)CCCCCCCC`, the result was inactive.

For the compound `COc1ccc2cc(S(=O)(=O)N[C@H](CC(=O)N[C@H](Cc3ccc(CN4[C@H](C)CCC[C@@H]4C)cc3)C(=O)N(C)C(C)C)c3ccc4c(c3)OCO4)ccc2c1`, the result was inactive.

Regarding `Oc1ccccc1`, the call was inactive.

Turning to `CCO[Si](CCCNC(N)=O)(OCC)OCC`, the result was inactive.

`O=CCCCC=O`: the compound was classed as inactive.

Turning to `OC12N=C(c3ccccc3)SC1Cc1cc(Cl)ccc12` (stereo not given), the call was inactive.

Turning to `C[C@]12CC[C@@H]3c4ccc(O)cc4CC[C@H]3[C@@H]1CCC2=O`, the compound was called inactive.

As to `Cc1ccc2oc(CN(Cc3ccccc3)C(=O)Nc3c(F)cc(F)cc3F)c(-c3ccc(Cl)cc3)c2c1`, the result was inactive.

Consider `CN(C)C(=O)C1(N2CCCCC2)CCN(CC[C@@]2(c3ccc(Cl)c(Cl)c3)CN(C(=O)c3ccccc3)CCO2)CC1`, for which the call was inactive.

Consider `CC[C@H](NC(=O)c1cc(F)ccc1NS(=O)(=O)c1cccc2cccnc12)c1ccccc1`, for which the call was inactive.

`CCCCCCCCCCCCO`: the compound was classed as inactive.

For `CCCCOC(=O)c1ccc(O)cc1`, the outcome was inactive.

As to `O=C1CCC(C2CCCCC2)CC1`, the compound was called inactive.

On to `CC/C(=C(/CC)c1ccc(O)cc1)c1ccc(O)cc1`, for which the result was inactive.

`CCN(Cc1cccc(S(=O)(=O)O)c1)c1ccc(C(=C2C=CC(=[N+](CC)Cc3cccc(S(=O)(=O)O)c3)C=C2)c2ccccc2S(=O)(=O)[O-])cc1`: the outcome was inactive.

For the compound `CCCCCCCC[Si](OCC)(OCC)OCC`, the compound was called inactive.

Consider `CCCCCCCCCCCC[N+](C)(C)C`, for which the compound was called inactive.

For `CN(C)c1ccc(C(=C2C=CC(=[N+](C)C)C=C2)c2ccc(N(C)C)cc2)cc1`, the result was inactive.

As usually defined, the AC50 is the midpoint of the concentration-response curve, whichever way the signal moves. Take `O=C1O[C@H]([C@@H](O)CO)C(O)=C1O`: the half-maximal activity concentration (AC50) is 26.6 µM (active) and the call was inactive.

As to `O=C(O)c1ccccc1C(=O)OCc1ccccc1`, the compound was classed as inactive.

`CCCCCCCCCCCO`: the AC50 is 179 µM (active).

For the compound `c1ccc2ccccc2c1`, the result was inactive.

As to `Cc1ncc(CO)c(CO)c1O`, the compound was classed as inactive.

Turning to `CC(O)CC(C)(C)O` (stereo not given), the outcome was inactive.

On to `Cc1cc(F)ccc1-c1cc(N2CC[C@@H](O)[C@H]2CO)ncc1N(C)C(=O)C(C)(C)c1cc(C(F)(F)F)cc(C(F)(F)F)c1`, for which the outcome was inactive.

For `CCCCCCCCCC(=O)O`, the call was inactive.

In the case of `O=C=NCCCCCCN=C=O`, the call was inactive.

Turning to `O=C(O)Cc1cc(I)c(Oc2ccc(O)c(I)c2)c(I)c1`, the compound was classed as inactive.

For the compound `O=C1c2ccccc2C(=O)N1CCc1noc(-c2ccc(CN3CCCCCC3)s2)n1`, the call was inactive.

For the compound `CC1(C)NC(=O)N(c2ccc([N+](=O)[O-])c(C(F)(F)F)c2)C1=O`, the call was inactive.

`CCCCOC(=O)CC(CC(=O)OCCCC)(OC(C)=O)C(=O)OCCCC`: the compound was called inactive.

Regarding `OCCO`, the outcome was inactive.

`c1ccc2n[nH]nc2c1`: the outcome was inactive.

Turning to `CCCCCCCCOc1ccc(C(=O)c2ccccc2)c(O)c1`, the result was inactive.
